Results from paper PMC4336329 (PLoS ONE, 2015).
Hit rate of the full screen: of about 310,000 compounds, about 14,000 (4.5%) showed an effect of 50% or more. Effects have a minus sign here. The sample as a whole holds a higher share of strong results than the screen did.

target: human ether-à-go-go-related gene (hERG) potassium channel (human, UniProt Q12809); experiment: primary screen, population patch clamp on CHO cells stably expressing hERG; higher = less effect of the substance
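Further: peak tail current of the secondary pulse compared with the same well before compound.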

human ether-à-go-go-related gene (hERG) potassium channel, sequence (Q12809 whole entry, looked up): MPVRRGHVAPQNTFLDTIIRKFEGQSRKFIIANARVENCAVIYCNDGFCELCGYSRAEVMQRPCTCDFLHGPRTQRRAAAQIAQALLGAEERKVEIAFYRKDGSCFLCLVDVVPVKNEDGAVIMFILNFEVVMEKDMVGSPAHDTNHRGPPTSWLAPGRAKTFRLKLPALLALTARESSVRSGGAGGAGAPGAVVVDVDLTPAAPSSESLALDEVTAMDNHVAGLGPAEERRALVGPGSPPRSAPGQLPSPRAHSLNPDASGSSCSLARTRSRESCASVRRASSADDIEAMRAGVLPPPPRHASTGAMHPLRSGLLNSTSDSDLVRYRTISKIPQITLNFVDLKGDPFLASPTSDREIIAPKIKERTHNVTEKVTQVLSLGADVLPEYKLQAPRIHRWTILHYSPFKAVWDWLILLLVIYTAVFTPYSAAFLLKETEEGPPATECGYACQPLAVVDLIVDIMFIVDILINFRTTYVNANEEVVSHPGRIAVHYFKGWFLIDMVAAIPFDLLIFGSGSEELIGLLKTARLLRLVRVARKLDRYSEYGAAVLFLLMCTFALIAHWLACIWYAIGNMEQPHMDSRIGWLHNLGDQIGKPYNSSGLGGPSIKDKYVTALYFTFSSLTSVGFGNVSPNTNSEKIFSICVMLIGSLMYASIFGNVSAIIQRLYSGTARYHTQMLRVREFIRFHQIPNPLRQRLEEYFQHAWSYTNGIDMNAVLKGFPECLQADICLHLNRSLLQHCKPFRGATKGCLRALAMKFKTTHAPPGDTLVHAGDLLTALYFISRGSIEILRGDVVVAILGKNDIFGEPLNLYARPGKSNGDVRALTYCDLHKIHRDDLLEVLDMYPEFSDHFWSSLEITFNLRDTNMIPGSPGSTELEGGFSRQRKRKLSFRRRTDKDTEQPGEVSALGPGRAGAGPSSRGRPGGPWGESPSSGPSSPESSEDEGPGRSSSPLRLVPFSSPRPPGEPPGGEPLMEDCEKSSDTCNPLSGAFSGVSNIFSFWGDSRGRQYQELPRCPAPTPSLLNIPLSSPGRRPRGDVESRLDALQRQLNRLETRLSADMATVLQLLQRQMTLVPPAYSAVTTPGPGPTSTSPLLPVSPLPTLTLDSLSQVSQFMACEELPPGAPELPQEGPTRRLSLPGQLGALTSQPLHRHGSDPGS

SMILES	hERG current change (%, negative = inhibition) at 10uM [%]
CCCCN(C)C1CCN(C(=S)Nc2cccc(OC)c2)CC1	-19.9
CCCN(C(=O)c1cn(-c2ccccc2)nc1-c1ccc(OC)cc1)C1CCS(=O)(=O)C1 (stereo not drawn)	-22.8
CCc1ccccc1NC(=O)CNC(=O)CSC(=S)N1CCCC1	-3.17
O=C(c1ccco1)N1CCN(C(=O)c2ccc(COc3ccc4c(c3)CCC4)o2)CC1	-69
CC(C)(C)NC(=O)c1ccc(NC(=O)c2ccccc2-c2ccccc2C(=O)O)cc1	25.2
CCOc1ccc(C(=O)NC(=S)NCCCN2CCOCC2)cc1	-50.1
CNC(=O)CSCc1c(F)cccc1Cl	17.8
Cc1ccc(N2CC(C(=O)OCC(=O)c3ccc([N+](=O)[O-])cc3)CC2=O)cc1 (stereo not drawn)	-26.8
COc1ccc(CCN(C)Cc2c(O)ccc3cc(Br)ccc23)cc1OC	-59.5
CC(C)[C@H](NC(=O)OCc1ccccc1)C(=O)OCC(=O)Nc1ccc(N2CCOCC2)cc1	-15.1
Cc1cc(C)n2nc(C(=O)N3CCCC(Nc4ccc(F)c(F)c4)C3)cc2n1 (stereo not drawn)	5.05
Cc1ccc(NC(=O)Nc2sc(=S)n(C)c2C)cc1	15.4
CCCc1c(C(=O)N/N=C/c2ccccc2OCc2ccc(F)cc2)nnn1-c1nonc1N	18.6
CC1(C)CC(=O)C=C(NCCN2CCNCC2)C1	-2.18
C=CCN(c1ccc(C(=O)N(CC)CC)cc1)S(C)(=O)=O	-4.12
COc1ccc(-c2nc(CC(=O)O)cs2)cc1	6.7
CC(OCCN1CCCC1)(c1ccc(F)cc1)c1ccc(F)cc1.Cl	-63.1
Cc1ccc(S(=O)(=O)N2CCN(C(=O)c3cc(S(=O)(=O)N(C)C)ccc3N3CCCC3)CC2)cc1	-11.1
Cc1cccn2c(=O)c3cc(C(=O)NC4CCCCC4)c(=N)n(Cc4ccccc4)c3nc12	-74.6
O=c1oc2cccnc2n1CCS(=O)(=O)c1ccc(F)cc1	9.29
O=C(COC(=O)/C=C/c1ccc([N+](=O)[O-])cc1)NCc1ccccc1	2.07
O=c1c2c3c(sc2n(CCN2CCCCC2)c(=O)n1Cc1ccco1)CCCCC3	-69.1

SMILES	hERG current change (%, negative = inhibition) at 10uM [%]
Cc1sc2nc(CN3CCCC3)nc(N3CCN(S(=O)(=O)c4cccs4)CC3)c2c1C	-70.7
CC(C)c1ccccc1OCC(=O)N1CCCCCCC1	13
COc1ccc2nc3oc(C(=O)NC4CCN(Cc5ccccc5)CC4)cc3cc2c1	-67.1
O=C(NCc1ccccc1CN1CCCC1)c1ccc(OCc2cscn2)cc1	-30
CC(NC(=O)c1ccccc1)c1nnc(SCc2nc3ccccc3c(=O)[nH]2)n1C (stereo not drawn)	14
Cc1cccn2c(=O)c3cc(S(=O)(=O)c4ccccc4)c(=N)n(CC4CCCO4)c3nc12 (stereo not drawn)	-15.3
Cn1cc(CN2CCN(CCc3ccccc3)C(CCO)C2)cn1 (stereo not drawn)	4.52
O=C(c1ccccc1)N1CCN(c2ncnc3c2cnn3-c2ccccc2)CC1	-18
COc1cc(/C=C2/C(=O)N(c3ccc([N+](=O)[O-])cc3)N=C2N2CCOCC2)ccc1O	-42.2
N#Cc1nc(-c2cccc3ccccc23)oc1NCCN1CCCCC1	-36.2
O=C1c2ccccc2C(=O)N1CSc1nnc2c3ccccc3n(CCc3ccccc3)c2n1	14.4
CN1CCN(CCC(=O)Nc2ccccc2Cl)CC1	-1.75
COc1ccc(CCNC(=O)C/C(C)=N/NC(=O)C2CCCCC2)cc1OC	8.79
COc1ccc(N(C(=O)/C=C/c2ccccc2)C2=CC3CCC(C2)N3C)cc1.Cl (stereo not drawn)	-74.6
COc1ccc(OC)c(S(=O)(=O)Nc2cccc3ccc(O)cc23)c1	6
Cc1ccc(S(=O)(=O)N2CCC(C(=O)OCC(=O)N3CCC(C)CC3)CC2)cc1C	7.85
CC(=C1C(=O)c2ccccc2C1=O)N1CCN(c2ccc(F)cc2)CC1	-69.8
COc1ccc(NC(=O)CSc2ccc3nnc(-c4ccccn4)n3n2)c(OC)c1	-25.9
COc1ccc2oc(C(=O)OCC(=O)N3CCCCC3)c(C)c2c1	8.71
CN(CCOc1ccc(Cl)cc1)C(=O)C1CCN(C(=O)c2ccc(Cl)cc2)CC1	-75.4
CCOC(=O)N1CCC(NC(=O)CSCc2nc(-c3ccccc3Cl)oc2C)CC1	-19.5
O=C(CN1CCN(Cc2ccccc2)CC1)N1N=CCC1c1ccccc1 (stereo not drawn)	-1.06

SMILES	hERG current change (%, negative = inhibition) at 10uM [%]
CCOC(=O)/C(C#N)=C\C=C1C=CN(C)C=C1	0.0919
CC(=O)c1ccc(-c2ccccc2OC(F)(F)F)o1	-10.7
S=C(Nc1ccccc1)N1CCN(C/C=C/c2ccccc2)CC1	-8.71
CCN(C(=O)COC(=O)c1cc(-c2cccc3ccccc23)nc2ccccc12)C1CCS(=O)(=O)C1 (stereo not drawn)	-6.23
Cc1ccc(-c2csc(N3CCN(c4cc5c(cc4Cl)nc(-c4ccncc4)n5CCN4CCCCC4)CC3)n2)cc1	10.5
O=C(C[n+]1ccccc1)N1CCCc2ccccc21.[Cl-]	18.3
Cc1ccc(C(=O)OCC(=O)N2CCOCC2)cc1	15.6
CCCn1nc(Oc2nc(NCC)nc(NCC)n2)ccc1=O	1.1
CNC(C)Cc1ccccc1Sc1ccc(O)cc1.Cl (stereo not drawn)	-66.7
CCCC(O)(CCN1CCOCC1)c1ccc(Cl)cc1 (stereo not drawn)	3.77
COC(=O)c1ccccc1NC(=O)CC(NCc1ccccc1)C(=O)O (stereo not drawn)	-20.7
Oc1ccc(-c2csc(-c3c[nH]c4ccccc34)n2)c(O)c1	5.01
CCOc1ncccc1C(=O)Nc1cccc(S(=O)(=O)N2CCCCC2)c1	-7.03
O=C(COc1coc(CN2CCc3ccccc3C2)cc1=O)Nc1ccc([N+](=O)[O-])cc1	-31.7
Clc1c(-c2nnc3n2CCCCC3)sc2ccccc12	-13.9
COc1ccc(N2CC(C(=O)N/N=C/c3ccc([N+](=O)[O-])cc3)CC2=O)cc1 (stereo not drawn)	-59.5
COc1cc(CN(C)CC2CCCN(CCc3ccccc3F)C2)cc(Cl)c1OC (stereo not drawn)	-69.8
CCOc1ccc(NS(=O)(=O)c2ccc(C(=O)NCCCN3CCCC3=O)cc2)cc1	7.23
COc1ccc2[nH]c(CN3CCN(CCC(C)C)C(CCO)C3)c(C)c2c1 (stereo not drawn)	23.5
COc1cc(C(=O)N2CCN(C(=O)c3ccccc3)CC2)cc(OC)c1OC	8.49
Cc1cc(O)c(CN2CCN(c3ccccc3)CC2)cc1C	3.98
COc1ccc(Cn2cnc3c(N)c(C)c(C)cc32)cc1	5.13

SMILES	hERG current change (%, negative = inhibition) at 10uM [%]
CCN(CC)S(=O)(=O)c1ccc2c(c1)nc(SCC(=O)N1CCOCC1)n2-c1ccccc1OC	-31.1
COc1cccc2c1OCC(CN1CCN(CCC(C)C)C(CCO)C1)=C2 (stereo not drawn)	-3.37
CC(C)CCN1CCN(Cc2cc(F)ccc2-n2cccn2)CC1CCO (stereo not drawn)	-25.8
O=C(Nc1ccccc1)c1ccc2c(c1)OCCCO2	-10.7
CCOC(=O)C1=C(C)NC(SCC(N)=O)=C(C#N)C1c1cccs1 (stereo not drawn)	-13.2
CCCNC(=O)c1onc(CSc2cccc(OC)c2)c1C(=O)NCCC	-7.12
COc1ccc(/C=C2\CCc3ccccc3C2=O)cc1Cn1cccn1	2.14
Cc1nn(-c2ccccc2)c(C)c1NC(=O)COC(=O)CCc1ccccc1	-10.2
Cc1cccc(N2CCN(C(=O)c3ccc4c(c3)CCN4S(C)(=O)=O)CC2)c1C	-14.8
CC(C)N1CCC(N2CCN(Cc3ccc(Oc4ncccn4)cc3)CC2CCO)CC1 (stereo not drawn)	23.9
CCOC(=O)C1(Cc2ccccc2)CCCN(C(=O)c2cn[nH]c2)C1 (stereo not drawn)	13.4
CCOC(=O)C1CCN(C(=O)CCc2c(C)nc3cc(-c4ccccc4)nn3c2C)CC1	-78.5
CCOC(=O)N1CCC(NC(=O)CCc2nc(C3=CCN(C)CC3)no2)CC1	-3.37
CCCc1cc(=O)oc2cc(C)cc(OCC(=O)Nc3ccccn3)c12	13.2
COC(=O)C1=C(C)Nc2ncnn2C1c1cccnc1 (stereo not drawn)	2.93
O=S(=O)(NCC(c1cccnc1)N1CCN(Cc2ccccc2)CC1)c1cc(F)ccc1F (stereo not drawn)	-69.1
O=C(Nc1ccccc1)c1ccccc1N=Cc1ccccc1O	2.2
O=S(=O)(Nc1c(O)ccc2ccccc12)c1cccc2ccccc12	6.79
Cc1ccc([N+](=O)[O-])c(OCCCN2CCC(Cc3ccccc3)CC2)c1.O=C(O)C(=O)O	-89.6
CC(C)CNC(=O)C1CCN(Cc2ccc(OCc3ccccc3)cc2)CC1.O=C(O)C(=O)O	-77.1
O=C(COC(=O)CC1CC2CCC1C2)NC(=O)NCc1ccco1 (stereo not drawn)	-4.89
